# TGFb inhibitor = inhibitors of TGF-b signaling; Potency, µM (top dose mostly 46.1 µM), for the others: at the highest dose activity, negative = inhibition, hits mostly inhibitors; HepG2 CAGA-GFP TGF-b/SMAD3 reporter, GFP fluorescence, 18 h; TGF-beta stimulated, 500 pg/mL final; 410,000 compounds, 1.2% hits; also: potency is read from the fitted curve at half-maximal effect; % is scaled to controls: 0 for no effect and ±100 for the full control effect; nearly all actives have a fitted effect of over 65% in size
#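 Using HEPG2 CAGA-GFP reporter cells at 1000 cells/well, we pinned test compounds, stimulated with recombinant TGF-beta (500 pg/mL final) and measured total well GFP after 18 h.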
# D3 ag = agonists of human D3 dopamine receptor; AID 652048; D3R DiscoveRx beta-arrestin cells, luminescence, 90 min; 410,000 compounds, 0.58% hits; P35462; max activation, %; in the data active = max activation above about 30%; also: 0% is about no effect
# Target sequence (P35462 whole entry, looked up): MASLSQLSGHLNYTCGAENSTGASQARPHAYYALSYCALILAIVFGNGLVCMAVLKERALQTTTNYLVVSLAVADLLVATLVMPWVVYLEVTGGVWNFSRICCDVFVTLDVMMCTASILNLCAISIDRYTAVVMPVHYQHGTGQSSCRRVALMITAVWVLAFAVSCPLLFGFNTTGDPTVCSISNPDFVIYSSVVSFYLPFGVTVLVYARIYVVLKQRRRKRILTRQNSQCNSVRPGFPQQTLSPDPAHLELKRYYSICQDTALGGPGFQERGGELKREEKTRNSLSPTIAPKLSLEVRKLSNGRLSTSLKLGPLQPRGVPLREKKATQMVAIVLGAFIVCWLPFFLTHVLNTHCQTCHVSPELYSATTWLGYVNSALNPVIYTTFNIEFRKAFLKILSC
#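 Agonist-mode cell screen: cells plated at 1500/well and incubated overnight at 37 °C, then exposed to library compounds for 90 min at 37 °C. Detection reagent was added for 30–60 min at room temperature, and luminescence was read.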
# HepG2 viability = counter-screen for TGF-b inhibitors: cytotoxicity in HepG2 cells | HepG2 CAGA-GFP viability, ATP luminescence, 18 h | Potency, µM (titrated, usually from 46.1 µM), for the others: top-dose activity change, negative = cytotoxicity, most hits filed as cytotoxic | 410,000 compounds, 0.76% hits | AID 588856; also: potency is read from the fitted curve at half-maximal effect
#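 HepG2 CAGA-GFP cells (1000/well, DMEM with 1% FBS) received compound, then TGF-beta at 500 pg/mL final, and were incubated 18 hours at 37 degrees C. Viability was read by CellTiter-Glo luminescence. Media-only wells were set as complete cell-killing and DMSO as no toxicity.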
# ATXN2 expr inh = ATXN2 expression inhibition; Potency, µM (top dose mostly 57 µM), for inactives: at the top dose activity change, negative = inhibition, actives largely listed as inhibitors; 360,000 compounds, 0.72% hits; HEK-293 ATXN2-luciferase reporter, luminescence, 24 h; also: potency is read from the fitted curve at half-maximal effect; % is scaled to controls: 0 for no effect and ±100 for the full control effect; nearly all actives have a fitted effect of over 55% in size
#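 qHTS (up to 57 uM final) was run with 24 h compound exposure of reporter cells at 37 °C. Each well was multiplexed: SteadyGlo luminescence measured ATXN2-luciferase expression after a fluorogenic Gly-Phe-AFC viability readout (25 uM final).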
# D3 antag = blocks the human D3 dopamine receptor; AID 652054; max response, negative = inhibition, %; D3R cells, DiscoveRx beta-arrestin luminescence, antagonist mode; hits give low values; 360,000 compounds, 2.5% hits; in the data active = max response below about -50%; inconclusive = no clear call, values can overlap the other calls; also: % is scaled to controls: 0 for no effect and ±100 for the full control effect
#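 Cells expressing the human receptor were seeded at 1500 cells/well, incubated overnight at 37 degrees C in 5% CO2, then exposed to library compounds with dopamine controls for 90 minutes at 37 degrees C before luminescent detection.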
# ATXN viability = viability counter-screen for ATXN expression inhibitors | S2 cells (HEK-293 line with an ATXN2-luciferase reporter) viability, CellTiter-Fluor protease fluorescence, 24 h | Potency, µM (titrated, usually from 56.7 µM), hits mostly cytotoxic | 400,000 compounds, 0.49% hits | AID 651635; also: potency is read from the fitted curve at half-maximal effect; nearly all actives have a fitted effect of over 40% in size
# * hit, by the source's call; i = inactive; ? = inconclusive; nt = no result shown; ! = not active in a repeat. This is a sample that favours compounds with a hit; in the whole collection about 4.8% have one here. Unless noted, calls follow the shape of the dose curve; as a rule, active = well fitted curve in the direction sought with a large enough effect; inconclusive = small, poorly fitted or top-dose-only effect, or another doubt; inactive = no such curve, though single readings can be large; an effect the other way counts as inactive or inconclusive.
SMILES,TGFb inhibitor,D3 ag,HepG2 viability,ATXN2 expr inh,D3 antag,ATXN viability
COc1ccc2[nH]c3c4c(ccc3c2c1)C(=O)C=CC4=O,14.1µM*,-18.1,-75.0%,3.55µM*,-104.8*,6.31µM*
CCc1nc2c(OCCC3CCCCC3)cccn2c1N(C)C(=O)c1cccs1,-91.6%,-19.5,-95.3%,?,-100.6*,?
C=CC[n+]1cccc2cc(Br)ccc21,-13.6%,nt,3.9%,nt,nt,nt
Cc1ccc(NC(=O)Cn2c(=O)nc(-c3ccccc3F)c3cc(Cl)ccc32)c(Br)c1,-22.5%,-7.5,-21.0%,-19.9%,nt,i
CCN1c2ccccc2NC2N=C(OC)C(c3ccccc3)C21 (stereo unspecified),12.6µM*,-9.5,11.2µM*,?,-23.2,i
Cc1cc2c(cc1C)N(CC(=O)N1CCCC1)C(=O)CC(c1ccccc1)=N2,1.2%,-0.8,-85.2%,46.1%,-74.9*,i
O=S1(=O)CCOC[C@H](CC2CCCCC2)N1Cc1cccc(C(F)(F)F)c1,?,0.9,12.6µM*!,-26.2%,-2.3,i
COc1ccccc1/C=C/C(=O)OCCN1CCOCC1,0.0%,-5.7,-11.9%,7.9%,5.1,i
c1ccc(CN2CCN(C(c3ccccc3)c3ccccc3)CC2)cc1,-21.2%,-10.9,-31.9%,4.1%,-70.0*,i
Cc1ccc(NC(=O)CCN2CCC(C)CC2)cc1,-1.6%,-22.3,2.5%,-2.2%,-62.0*,i
CCOc1cc(CC(=O)N[C@@H](CC(C)C)c2ccccc2N2CCCCC2)ccc1C(=O)O,-25.7%,96.5*!,-31.8%,0.0%,36.9,i
COc1ccccc1N1CCN(Cc2cccc(OC)c2OC)CC1,11.5%,-5.2,-30.3%,nt,-24.3,nt
COC(=O)c1cc(Cl)c(N)cc1OC,4.7%,-3.3,12.3%,0.8%,-11.1,i
Cn1c(N)c(C(=O)COC(=O)c2cc(C3CC3)nc3ccccc23)c(=O)n(Cc2ccccc2)c1=O,?,35.8*,-10.4%,-18.4%,3.2,i
CCn1c2ccccc2c2nnc(SCc3ccccc3)nc21,-19.2%,0.1,-24.0%,3.5%,8.3,i
Cc1ccc(C(=O)Nc2cnc3ccccc3c2)cc1,-30.3%,5.5,-29.3%,2.24µM*,6.7,i
COC(=O)C1=C(C(=O)c2ccccc2)C(c2cccs2)n2nnnc2N1 (stereo unspecified),0.0%,0.3,1.6%,15.4%,-59.6*,i
O=[N+]([O-])c1cccc2[nH]cnc12,-20.5%,nt,-36.1%,nt,nt,nt
CN(C)c1ccc(/C=C(\C#N)c2nc(-c3ccc(Cl)c(Cl)c3)cs2)cc1,-0.1%,-11.5,-15.2%,0.8%,nt,i
CN[C@@H]1C[C@H]2O[C@@](C)([C@H]1OC)n1c3ccccc3c3c4c(c5c6ccccc6n2c5c31)C(=O)N[C@H]4O,nt,nt,nt,1.22µM*,nt,nt
CCOc1ccc(-c2cc(C(=O)N3CCN(c4ccccn4)CC3)c3ccccc3n2)cc1,37.9%,13.0,0.5%,24.6%,16.6,i
CCCCN(C)CCNC(=O)c1ccc(Cn2c(=S)[nH]c3ccc(Br)cc3c2=O)cc1,11.2µM*,-15.5,-38.9%,nt,?,i
CC(C)(C)c1ccc(C(=O)Nc2nnc(SCC(=O)NCC3CCCO3)s2)cc1 (stereo unspecified),-2.9%,-0.7,-7.5%,15.8µM*,1.1,i
CC(C)Cc1ccc(C(C)C(=O)Nc2ccc(O)cc2)cc1 (stereo unspecified),?,2.7,-45.7%,nt,-3.3,?
CCOc1ccc(OCC)c(NC(=O)CCC(=O)N2CCOc3ccccc32)c1,1.2%,-0.3,-0.8%,-10.9%,nt,i
SMILES,TGFb inhibitor,D3 ag,HepG2 viability,ATXN2 expr inh,D3 antag,ATXN viability
Cc1cc(/C=N/n2cnnc2)c(O)c([N+](=O)[O-])c1,-1.0%,-20.0,6.2%,-8.9%,-62.5*,i
CC(=O)c1ccc(F)c(-c2cc(C)cc3c2OC(CNC(=O)c2ccnn2C)C3)c1 (stereo unspecified),nt,nt,nt,nt,nt,i
O=C(NNC(=O)c1cccc(Cl)c1)NNC(=O)c1cccc(Cl)c1,-2.7%,0.7,-0.8%,-4.9%,-11.6,i
CC(=O)c1ccc(NCC(=O)N2CCN(S(=O)(=O)c3ccccc3)CC2)cc1,-21.9%,-4.9,-9.5%,nt,8.5,?
CCOC(=O)c1[nH]c2ccc(F)cc2c1NC(=O)C(C)N1CCc2cc(OC)c(OC)cc2C1 (stereo unspecified),-19.6%,-11.3,-8.4%,-21.4%,-55.2*,?
CCCCCOC(=O)Nc1nc(=O)n([C@@H]2O[C@H](C)[C@@H](O)C2O)cc1F (stereo partly specified),nt,nt,nt,-9.6%,nt,nt
COc1ccc(CN2C(=O)C(C)Nc3ncnc(N4CCOCC4)c32)cc1 (stereo unspecified),?,-4.8,6.4%,0.7%,-1.0,i
CCc1cc(C(=O)NCC(c2ccc(OC)cc2)N2CCOCC2)sc1C (stereo unspecified),3.5%,-25.6,2.6%,5.9%,-29.3,?
CCOC(=O)Cc1nc2ccccc2[nH]1,?,-23.5,2.6%,2.3%,16.2,i
Cc1nc2ccccc2nc1CN1CCOc2ccc(C(C)(O)COc3ccccc3)cc2C1 (stereo unspecified),nt,nt,nt,nt,nt,i
COc1cccc(CNC(=O)CCC2CCCN(C(=O)c3cccc(Cl)c3)C2)c1 (stereo unspecified),-7.5%,41.8*,-15.3%,-5.2%,-1.0,i
COc1ccccc1CNc1nc(NCc2ccc3occc3c2)c2sccc2n1,?,5.1,11.2µM*,?,16.3,?
O=c1oc(-c2ccccc2)nc2c1cnn2-c1ccccc1,-11.8%,-13.6,-0.8%,-1.1%,8.0,i
O=C(/C=C/c1ccccc1)NC(NC(=S)Nc1cccc(Cl)c1)C(Cl)(Cl)Cl (stereo unspecified),15.8µM*,-3.2,10µM*,?,?,?
Cc1ccc(C2C(=O)N(C3CCCCCC3)CC(=O)N2CCC2=CCCCC2)cc1 (stereo unspecified),-2.1%,-11.0,-1.0%,nt,nt,nt
CCOC(=O)c1c(-c2ccccc2)csc1NC(=O)c1ccc(N2C(=O)CCC2=O)cc1,3.7%,57.4*,-12.9%,-12.9%,35.5,i
CCc1nnc(N/N=C/c2cccs2)n1N,12.6µM*,1.3,-98.1%,-9.5%,-16.4,i
Cc1cccc2cc(COC(=O)c3cccnc3)c(=O)[nH]c12,-9.2%,8.1,5.1%,-9.3%,-0.8,?
Cc1nnc(SCc2nc(-c3ccc(Cl)cc3)no2)n1-c1ccc(F)cc1,-14.2%,8.6,-40.9%,?,nt,?

# Assay outcomes as filed in PubChem BioAssay.
